# Reference: article PMC7862700, “An all-to-all approach to the identification of sequence-specific readers for epigenetic DNA modifications on cytosine”
# Key:
# Test in all cases: DAPPL (digital affinity profiling via proximity ligation, sequencing); 10 mM Tris-HCl pH 7.5, 50 mM NaCl, 1 mM DTT, 4% glycerol, room temperature, 30 min; GST-TFs on glutathione beads, 16-mer random dsDNA library, 0.1% formaldehyde crosslink after washing; high values mean tight binding
# [1] = target: T1, FEV (Homo sapiens, UniProt Q99581 1-238); details: protein: recombinant; tags: N-terminal GST; dsDNA, one strand shown
# T1 sequence: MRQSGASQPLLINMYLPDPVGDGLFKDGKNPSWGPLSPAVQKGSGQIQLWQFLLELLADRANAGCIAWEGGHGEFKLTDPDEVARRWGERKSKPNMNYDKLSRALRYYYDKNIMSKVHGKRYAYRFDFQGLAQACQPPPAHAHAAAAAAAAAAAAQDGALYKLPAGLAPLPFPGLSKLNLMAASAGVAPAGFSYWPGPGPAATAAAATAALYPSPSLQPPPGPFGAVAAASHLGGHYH
# In short: (§1)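 Human transcription factors fused to GST were expressed in yeast, captured on glutathione beads, given DNA barcodes and pooled with a GST-only negative control. Pools were incubated with 200 nmole of a 16-mer random double-stranded DNA library in Tris/NaCl/DTT/glycerol buffer at room temperature for 30 min. They were then washed, crosslinked with 0.1% formaldehyde, proximity-ligated (BsaI/T4 ligase, 1 h, 37 °C), PCR-amplified and sequenced on an Illumina NextSeq500. Binding signal is each 6-mer's read frequency for a factor divided by its frequency for the GST control.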
# [2] = target: ETV5 (Homo sapiens, UniProt P41161 1-510); details: protein: recombinant; tags: N-terminal GST; dsDNA, one strand shown
# In short: as §1
# [3] = target: HSF1 (Homo sapiens, UniProt Q00613 1-529); details: protein: recombinant; tags: N-terminal GST; chain copies: 3; dsDNA, one strand shown
# In short: as §1
# [4] = target: T2, SPIC (Homo sapiens, UniProt Q8N5J4 1-248); details: protein: recombinant; tags: N-terminal GST; dsDNA, one strand shown
# T2 sequence: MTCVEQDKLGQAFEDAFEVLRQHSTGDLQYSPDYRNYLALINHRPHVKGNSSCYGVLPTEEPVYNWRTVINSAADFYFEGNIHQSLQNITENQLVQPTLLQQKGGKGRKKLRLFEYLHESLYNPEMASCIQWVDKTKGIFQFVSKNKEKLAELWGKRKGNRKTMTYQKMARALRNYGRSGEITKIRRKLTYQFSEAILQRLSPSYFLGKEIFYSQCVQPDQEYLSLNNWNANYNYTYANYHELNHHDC
# In short: as §1
# [5] = target: ELF4 (Homo sapiens, UniProt Q99607 1-663); details: protein: recombinant; tags: N-terminal GST; dsDNA, one strand shown
# In short: as §1
# [6] = target: T3, ELK4 (Homo sapiens, UniProt P28324-2 1-405); details: protein: recombinant; tags: N-terminal GST; dsDNA, one strand shown
# T3 sequence: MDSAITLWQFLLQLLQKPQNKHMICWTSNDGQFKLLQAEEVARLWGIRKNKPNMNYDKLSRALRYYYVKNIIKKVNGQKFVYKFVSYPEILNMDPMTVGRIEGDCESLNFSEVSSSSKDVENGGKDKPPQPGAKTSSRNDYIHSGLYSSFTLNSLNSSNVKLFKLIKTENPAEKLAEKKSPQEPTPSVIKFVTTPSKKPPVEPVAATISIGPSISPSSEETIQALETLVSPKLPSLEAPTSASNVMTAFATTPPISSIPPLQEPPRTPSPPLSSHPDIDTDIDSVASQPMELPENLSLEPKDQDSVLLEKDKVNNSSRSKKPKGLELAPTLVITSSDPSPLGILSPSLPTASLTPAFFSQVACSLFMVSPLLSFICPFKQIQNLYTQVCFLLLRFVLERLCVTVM
# In short: as §1
# [7] = target: T4, ETV2 (Homo sapiens, UniProt O00321 1-342); details: protein: recombinant; tags: N-terminal GST; dsDNA, one strand shown
# T4 sequence: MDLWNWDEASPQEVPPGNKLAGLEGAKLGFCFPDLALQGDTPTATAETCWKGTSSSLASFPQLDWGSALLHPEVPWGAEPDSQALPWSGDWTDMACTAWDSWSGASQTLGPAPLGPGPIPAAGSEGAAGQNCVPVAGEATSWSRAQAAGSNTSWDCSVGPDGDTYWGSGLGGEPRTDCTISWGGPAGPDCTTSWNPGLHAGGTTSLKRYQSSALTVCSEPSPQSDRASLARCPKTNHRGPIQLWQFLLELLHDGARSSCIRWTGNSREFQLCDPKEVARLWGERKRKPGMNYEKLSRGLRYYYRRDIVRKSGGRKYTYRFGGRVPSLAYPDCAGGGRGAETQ
# In short: as §1
# [8] = target: T5, ELF3 (Homo sapiens, UniProt P78545 1-371); details: protein: recombinant; tags: N-terminal GST; dsDNA, one strand shown
# T5 sequence: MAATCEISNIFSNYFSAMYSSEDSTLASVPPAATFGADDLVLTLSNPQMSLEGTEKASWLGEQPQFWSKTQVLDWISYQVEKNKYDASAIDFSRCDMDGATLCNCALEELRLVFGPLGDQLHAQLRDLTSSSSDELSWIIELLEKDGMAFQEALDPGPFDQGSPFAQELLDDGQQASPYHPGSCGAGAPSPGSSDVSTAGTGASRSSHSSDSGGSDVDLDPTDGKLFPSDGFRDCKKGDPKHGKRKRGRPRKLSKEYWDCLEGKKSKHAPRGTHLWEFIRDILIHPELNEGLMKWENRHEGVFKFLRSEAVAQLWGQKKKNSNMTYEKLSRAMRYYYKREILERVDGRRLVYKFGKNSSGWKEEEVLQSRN
# In short: as §1
# [9] = target: CRX (Homo sapiens, UniProt O43186 1-299); details: protein: recombinant; tags: N-terminal GST; dsDNA, one strand shown
# In short: as §1
# [10] = target: ETV1 (Homo sapiens, UniProt P50549 1-477); details: protein: recombinant; tags: N-terminal GST; dsDNA, one strand shown
# In short: as §1
# [11] = target: T6, ERF (Homo sapiens, UniProt P50548 1-548); details: protein: recombinant; tags: N-terminal GST; dsDNA, one strand shown
# T6 sequence: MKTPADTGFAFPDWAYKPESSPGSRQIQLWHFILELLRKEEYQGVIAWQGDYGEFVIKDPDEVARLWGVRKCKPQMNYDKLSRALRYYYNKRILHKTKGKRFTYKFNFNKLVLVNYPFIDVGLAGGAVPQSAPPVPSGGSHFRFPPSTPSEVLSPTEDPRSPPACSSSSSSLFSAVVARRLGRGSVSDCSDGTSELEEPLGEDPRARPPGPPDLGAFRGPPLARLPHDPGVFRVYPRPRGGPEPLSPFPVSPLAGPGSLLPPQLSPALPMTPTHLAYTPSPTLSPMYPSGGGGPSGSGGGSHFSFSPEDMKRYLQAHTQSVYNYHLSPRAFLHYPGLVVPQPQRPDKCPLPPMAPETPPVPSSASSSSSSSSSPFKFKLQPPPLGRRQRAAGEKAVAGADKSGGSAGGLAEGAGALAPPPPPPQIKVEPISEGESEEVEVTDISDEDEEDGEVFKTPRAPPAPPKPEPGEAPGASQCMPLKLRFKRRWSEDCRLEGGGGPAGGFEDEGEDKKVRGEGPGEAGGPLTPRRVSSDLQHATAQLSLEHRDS
# In short: as §1
# [12] = target: T7, ETV3L (Homo sapiens, UniProt Q6ZN32 1-361); details: protein: recombinant; tags: N-terminal GST; dsDNA, one strand shown
# T7 sequence: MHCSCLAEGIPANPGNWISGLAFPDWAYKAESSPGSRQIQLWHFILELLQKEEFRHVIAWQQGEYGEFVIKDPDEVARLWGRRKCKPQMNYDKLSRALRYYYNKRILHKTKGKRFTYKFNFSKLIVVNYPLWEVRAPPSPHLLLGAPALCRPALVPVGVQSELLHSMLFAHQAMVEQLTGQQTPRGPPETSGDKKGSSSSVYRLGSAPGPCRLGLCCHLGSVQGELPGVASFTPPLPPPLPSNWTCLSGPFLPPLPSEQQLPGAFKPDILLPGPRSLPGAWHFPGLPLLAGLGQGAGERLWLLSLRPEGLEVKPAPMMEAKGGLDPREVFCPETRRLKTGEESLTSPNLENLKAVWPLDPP
# In short: as §1
# [13] = target: T8, ETS2 (Homo sapiens, UniProt P15036 1-469); details: protein: recombinant; tags: N-terminal GST; dsDNA, one strand shown
# T8 sequence: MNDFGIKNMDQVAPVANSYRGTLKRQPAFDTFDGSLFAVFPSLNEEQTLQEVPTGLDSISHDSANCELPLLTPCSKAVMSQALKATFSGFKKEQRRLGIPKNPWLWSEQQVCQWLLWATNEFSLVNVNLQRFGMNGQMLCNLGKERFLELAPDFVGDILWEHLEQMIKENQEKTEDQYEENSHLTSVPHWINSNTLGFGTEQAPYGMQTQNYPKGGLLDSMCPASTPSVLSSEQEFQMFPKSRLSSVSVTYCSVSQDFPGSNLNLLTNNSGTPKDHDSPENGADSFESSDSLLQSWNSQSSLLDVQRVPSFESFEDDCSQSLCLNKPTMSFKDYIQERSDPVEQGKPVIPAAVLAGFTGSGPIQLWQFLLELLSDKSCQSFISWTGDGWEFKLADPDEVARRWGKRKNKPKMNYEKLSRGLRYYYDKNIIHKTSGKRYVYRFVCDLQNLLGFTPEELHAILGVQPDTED
# In short: as §1
# [14] = target: T9, SPDEF (Homo sapiens, UniProt O95238 1-335); details: protein: recombinant; tags: N-terminal GST; dsDNA, one strand shown
# T9 sequence: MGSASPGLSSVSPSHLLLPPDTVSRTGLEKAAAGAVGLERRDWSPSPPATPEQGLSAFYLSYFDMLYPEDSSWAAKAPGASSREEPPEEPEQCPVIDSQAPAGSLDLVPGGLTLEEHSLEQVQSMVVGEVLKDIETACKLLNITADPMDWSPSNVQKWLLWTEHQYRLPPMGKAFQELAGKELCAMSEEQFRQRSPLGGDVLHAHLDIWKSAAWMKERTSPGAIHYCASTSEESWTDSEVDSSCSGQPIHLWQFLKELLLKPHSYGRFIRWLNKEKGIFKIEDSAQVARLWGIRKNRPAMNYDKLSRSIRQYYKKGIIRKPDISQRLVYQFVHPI
# In short: as §1
# [15] = target: T10, ETV7 (Homo sapiens, UniProt Q9Y603 1-341); details: protein: recombinant; tags: N-terminal GST; dsDNA, one strand shown
# T10 sequence: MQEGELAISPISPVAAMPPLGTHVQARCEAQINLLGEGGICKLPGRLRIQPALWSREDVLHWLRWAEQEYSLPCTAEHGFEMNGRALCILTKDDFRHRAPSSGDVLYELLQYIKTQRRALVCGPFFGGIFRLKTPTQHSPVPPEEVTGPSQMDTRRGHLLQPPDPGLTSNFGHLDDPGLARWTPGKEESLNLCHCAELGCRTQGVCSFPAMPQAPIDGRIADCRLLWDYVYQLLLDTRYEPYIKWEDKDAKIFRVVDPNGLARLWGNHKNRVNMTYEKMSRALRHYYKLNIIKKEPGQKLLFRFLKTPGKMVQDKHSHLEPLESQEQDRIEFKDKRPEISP
# In short: as §1
# [16] = target: T11, ELF5 (Homo sapiens, UniProt Q9UKW6-2 1-255); details: protein: recombinant; tags: N-terminal GST; dsDNA, one strand shown
# T11 sequence: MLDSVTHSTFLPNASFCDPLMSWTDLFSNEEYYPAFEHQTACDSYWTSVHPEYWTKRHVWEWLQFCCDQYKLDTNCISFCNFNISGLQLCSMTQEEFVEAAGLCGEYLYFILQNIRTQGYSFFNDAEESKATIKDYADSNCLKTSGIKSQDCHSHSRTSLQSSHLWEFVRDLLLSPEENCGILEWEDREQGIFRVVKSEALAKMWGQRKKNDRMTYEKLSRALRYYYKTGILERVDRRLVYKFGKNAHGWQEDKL
# In short: as §1
# [17] = target: T12, ETV3 (Homo sapiens, UniProt P41162-2 1-143); details: protein: recombinant; tags: N-terminal GST; dsDNA, one strand shown
# T12 sequence: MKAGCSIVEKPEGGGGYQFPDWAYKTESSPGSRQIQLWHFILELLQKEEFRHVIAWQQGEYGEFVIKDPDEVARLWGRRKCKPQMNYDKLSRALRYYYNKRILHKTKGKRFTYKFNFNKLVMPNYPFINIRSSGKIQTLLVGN
# In short: as §1
# [18] = target: ETV6 (Homo sapiens, UniProt P41212 1-452); details: protein: recombinant; tags: N-terminal GST; dsDNA, one strand shown
# In short: as §1
# Sequence of CRX (O43186 whole entry): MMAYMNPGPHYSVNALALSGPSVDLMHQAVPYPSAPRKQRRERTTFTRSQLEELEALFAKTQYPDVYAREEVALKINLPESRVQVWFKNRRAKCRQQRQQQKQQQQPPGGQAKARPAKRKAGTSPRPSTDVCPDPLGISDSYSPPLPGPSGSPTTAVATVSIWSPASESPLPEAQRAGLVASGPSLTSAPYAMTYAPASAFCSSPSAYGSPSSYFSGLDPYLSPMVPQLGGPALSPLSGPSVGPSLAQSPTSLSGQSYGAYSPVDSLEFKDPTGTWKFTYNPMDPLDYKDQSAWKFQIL
# Sequence of ETV5 (P41161 whole entry): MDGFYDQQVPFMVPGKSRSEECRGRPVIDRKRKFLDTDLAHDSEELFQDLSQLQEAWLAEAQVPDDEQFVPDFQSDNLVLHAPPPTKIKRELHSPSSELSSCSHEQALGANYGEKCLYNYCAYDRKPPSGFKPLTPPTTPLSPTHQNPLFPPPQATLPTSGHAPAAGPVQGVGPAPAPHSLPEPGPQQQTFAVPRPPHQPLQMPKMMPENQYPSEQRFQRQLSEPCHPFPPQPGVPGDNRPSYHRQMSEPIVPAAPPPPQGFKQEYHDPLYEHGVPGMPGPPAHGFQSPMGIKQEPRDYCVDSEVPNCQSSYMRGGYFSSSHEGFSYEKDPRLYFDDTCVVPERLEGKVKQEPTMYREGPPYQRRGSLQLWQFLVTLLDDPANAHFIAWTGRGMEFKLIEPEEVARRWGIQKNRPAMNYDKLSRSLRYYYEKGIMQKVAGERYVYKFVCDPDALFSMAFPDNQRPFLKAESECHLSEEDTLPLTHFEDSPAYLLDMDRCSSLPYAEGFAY
# Sequence of ETV1 (P50549 whole entry): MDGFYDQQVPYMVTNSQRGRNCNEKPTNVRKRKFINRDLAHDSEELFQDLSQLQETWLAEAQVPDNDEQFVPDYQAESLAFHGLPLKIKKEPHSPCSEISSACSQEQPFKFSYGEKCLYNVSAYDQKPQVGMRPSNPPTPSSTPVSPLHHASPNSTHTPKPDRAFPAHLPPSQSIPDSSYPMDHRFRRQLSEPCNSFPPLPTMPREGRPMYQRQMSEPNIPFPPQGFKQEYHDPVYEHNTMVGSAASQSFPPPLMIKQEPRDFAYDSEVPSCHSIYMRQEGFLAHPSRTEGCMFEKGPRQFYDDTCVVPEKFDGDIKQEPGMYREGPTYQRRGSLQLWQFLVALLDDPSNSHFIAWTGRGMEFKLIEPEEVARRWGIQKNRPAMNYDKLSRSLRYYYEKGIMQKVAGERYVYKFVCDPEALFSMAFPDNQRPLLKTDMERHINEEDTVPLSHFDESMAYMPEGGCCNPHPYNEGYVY
# Sequence of HSF1 (Q00613 whole entry): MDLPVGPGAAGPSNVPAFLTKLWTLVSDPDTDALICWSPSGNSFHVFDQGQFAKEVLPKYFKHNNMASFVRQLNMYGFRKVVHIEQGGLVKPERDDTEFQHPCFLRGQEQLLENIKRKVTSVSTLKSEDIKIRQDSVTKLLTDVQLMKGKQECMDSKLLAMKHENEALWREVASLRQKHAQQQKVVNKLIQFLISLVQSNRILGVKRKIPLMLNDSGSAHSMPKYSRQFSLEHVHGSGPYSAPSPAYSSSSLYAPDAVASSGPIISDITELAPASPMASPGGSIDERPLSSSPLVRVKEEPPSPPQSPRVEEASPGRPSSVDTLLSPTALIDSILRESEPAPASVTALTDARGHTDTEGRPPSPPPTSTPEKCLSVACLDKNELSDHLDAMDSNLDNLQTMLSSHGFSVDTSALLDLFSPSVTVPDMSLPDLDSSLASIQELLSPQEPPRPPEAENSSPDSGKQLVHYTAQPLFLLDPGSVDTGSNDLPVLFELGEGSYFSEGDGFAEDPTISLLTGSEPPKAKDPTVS
# Sequence of ETV6 (P41212 whole entry): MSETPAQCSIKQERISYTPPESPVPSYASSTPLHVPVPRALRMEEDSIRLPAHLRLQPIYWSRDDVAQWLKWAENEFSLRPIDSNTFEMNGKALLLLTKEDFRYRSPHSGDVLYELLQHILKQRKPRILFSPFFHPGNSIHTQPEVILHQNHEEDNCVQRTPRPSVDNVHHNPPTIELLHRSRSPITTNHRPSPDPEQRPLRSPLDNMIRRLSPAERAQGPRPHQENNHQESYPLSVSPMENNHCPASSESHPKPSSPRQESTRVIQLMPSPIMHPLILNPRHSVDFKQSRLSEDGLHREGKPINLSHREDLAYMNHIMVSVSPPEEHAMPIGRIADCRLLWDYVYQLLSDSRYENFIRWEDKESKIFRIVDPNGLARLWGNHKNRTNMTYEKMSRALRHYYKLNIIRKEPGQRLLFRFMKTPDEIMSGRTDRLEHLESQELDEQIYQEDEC
# Sequence of ELF4 (Q99607 whole entry): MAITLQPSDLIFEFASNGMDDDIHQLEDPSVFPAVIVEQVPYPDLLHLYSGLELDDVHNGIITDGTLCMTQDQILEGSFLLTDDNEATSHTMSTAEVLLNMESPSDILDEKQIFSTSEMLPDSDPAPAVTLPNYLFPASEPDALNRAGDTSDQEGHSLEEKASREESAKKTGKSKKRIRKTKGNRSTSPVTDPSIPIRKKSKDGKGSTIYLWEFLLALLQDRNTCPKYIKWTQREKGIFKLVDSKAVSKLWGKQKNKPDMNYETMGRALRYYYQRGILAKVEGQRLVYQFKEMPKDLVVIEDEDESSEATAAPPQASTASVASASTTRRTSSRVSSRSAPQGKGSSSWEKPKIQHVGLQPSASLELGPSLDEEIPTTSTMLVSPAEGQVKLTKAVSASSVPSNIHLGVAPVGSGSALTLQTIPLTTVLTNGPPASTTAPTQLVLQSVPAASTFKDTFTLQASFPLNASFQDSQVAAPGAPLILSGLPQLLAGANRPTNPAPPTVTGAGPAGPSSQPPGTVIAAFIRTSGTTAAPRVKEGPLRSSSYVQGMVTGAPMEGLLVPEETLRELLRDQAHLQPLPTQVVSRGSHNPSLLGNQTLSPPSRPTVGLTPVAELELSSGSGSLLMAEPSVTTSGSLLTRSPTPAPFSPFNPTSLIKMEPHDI
sequence,measurement,setting,value
CTTTGG,binding signal,[1],"1.15 fold enrichment (6-mer frequency, TF over GST control)"
same,binding signal,[2],"1.17 fold enrichment (6-mer frequency, TF over GST control)"
same,binding signal,[3],"1.26 fold enrichment (6-mer frequency, TF over GST control)"
same,binding signal,[4],"1.17 fold enrichment (6-mer frequency, TF over GST control)"
same,binding signal,[5],"1.16 fold enrichment (6-mer frequency, TF over GST control)"
same,binding signal,[6],"1.02 fold enrichment (6-mer frequency, TF over GST control)"
same,binding signal,[7],"1.27 fold enrichment (6-mer frequency, TF over GST control)"
same,binding signal,[8],"1.23 fold enrichment (6-mer frequency, TF over GST control)"
same,binding signal,[9],"1.29 fold enrichment (6-mer frequency, TF over GST control)"
same,binding signal,[10],"1.17 fold enrichment (6-mer frequency, TF over GST control)"
same,binding signal,[11],"1.19 fold enrichment (6-mer frequency, TF over GST control)"
same,binding signal,[12],"1.18 fold enrichment (6-mer frequency, TF over GST control)"
same,binding signal,[13],"1.13 fold enrichment (6-mer frequency, TF over GST control)"
same,binding signal,[14],"1.09 fold enrichment (6-mer frequency, TF over GST control)"
same,binding signal,[15],"1.26 fold enrichment (6-mer frequency, TF over GST control)"
same,binding signal,[16],"1.09 fold enrichment (6-mer frequency, TF over GST control)"
same,binding signal,[17],"1.22 fold enrichment (6-mer frequency, TF over GST control)"
same,binding signal,[18],"1.14 fold enrichment (6-mer frequency, TF over GST control)"
